A selection: hits, their analogues and other compounds. The true share with any hit is near 21%.
Pf growth 48h = Primary qHTS for delayed death inhibitors of the malarial parasite plastid, 48 hour incubation; 5.9% of 310,000 active; AID 504832, 2011; Potency, µM (series often up to 28.7 µM), without a hit: at the top dose activity change, negative = inhibition, most hits filed as inhibitors; P. falciparum luciferase growth in erythrocytes, 48 h; note: potency is the fitted concentration of half-maximal effect; % is set by controls: 0 for no effect and ±100 for the full control effect
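First compound was added to culture medium, then infected red cells at 0.1% parasitemia and 2% hematocrit (final). After incubation at 37 C under 5% CO2, luciferase detection reagent was dispensed and light output recorded.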
CHX counter = Cycloheximide Counterscreen for Small Molecule Inhibitors of Shiga Toxin. cell reporter, cycloheximide protein synthesis inhibition counterscreen. 12% of 300,000 active. max response, %; in the data active = max response mostly above about 13%, no sharp cut-off; inactive = mostly below about 14%; note: read at 38.3 µM for the half of the compounds with a filed dose; 0% is about no effect
Pf growth 96h = Primary qHTS for delayed death inhibitors of the malarial parasite plastid, 96 hour incubation. P. falciparum luciferase reporter growth, 96 h. Potency, µM (highest dose often 28.7 µM), inactives show at the highest dose activity change, negative = inhibition, usual class: inhibitors. 6.9% of 320,000 active. AID 504834, 2011; note: potency is the fitted concentration of half-maximal effect; % is set by controls: 0 for no effect and ±100 for the full control effect
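Plates of compound plus infected erythrocytes (2% hematocrit, 0.05% parasitemia final) incubate 96 hours, 37 C, 5% CO2. Detection reagent added; reduced luminescence from the parasites' luciferase reporter flags inhibition.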
NS1 inh = qHTS Assay for Inhibitors of Influenza NS1 Protein Function. Potency, µM (series often up to 46.1 µM), for inactives: at the highest dose activity, positive = more growth. 0.4% of 270,000 active. AID 2326, 2010; calls by dose curve; note: potency is the fitted concentration of half-maximal effect; actives are rising curves; nearly all actives have a fitted effect of over 50% in size
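Compounds were scored for reversing the slow growth caused by influenza A NS1 in S. cerevisiae, measured by optical density at 600 nm. Assay medium contained 2% galactose at pH 6.0; NS1-free yeast of the same strain were the positive control.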
Shiga toxin inh = A qHTS for Small Molecule Inhibitors of Shiga Toxin; Vero cells, Shiga toxin protein synthesis inhibition reporter; inhibition, % at 38.7 µM; 9.2% of 290,000 active; AID 2315, 2010; in the data active = inhibition mostly above about 28%, no sharp cut-off; inactive = mostly below about 43%; note: 0% is about no effect
Numbers without * were called inactive; ? = inconclusive; . = no result shown; + = active, no number; [ ] = another dose, or the depositor's remark. Unless noted, calls come from the whole dose curve; as a rule, active = well fitted inhibition curve with a large enough effect; inconclusive = small, poorly fitted or top-dose-only effect, or another doubt; inactive = no such curve, though single readings can be large or run the other way.

SMILES	Pf growth 48h	CHX counter	Pf growth 96h	NS1 inh	Shiga toxin inh
CC(C)CC(CSc1ccc(Br)cc1)N1CCN(CCc2ccccc2)CCC1=O (configuration not stated)	.	29*	.	.	49*
Cc1ccc(NC(=O)c2oc3ccccc3c2NC(=O)c2ccc3c(c2)OCO3)cc1	?	12*	15%	-8%	33*
CCC(=O)NCC(c1cccs1)S(=O)(=O)c1ccc(C)cc1 (configuration not stated)	20%	-3	?	?	4
Cc1cccc(N2CCN(C(c3ccncc3)c3nnnn3C(C)(C)C)CC2)c1C (configuration not stated)	?	-1	325%	.	14
O=C(NC1CCCCC1)C(c1ccc2ncccc2c1)N(Cc1ccc(F)cc1)C(=O)c1ccc2c(c1)OCCO2 (configuration not stated)	?	-3	10µM*	24%	14
Fc1ccccc1CNc1nc(-c2cccnc2)nc2ccccc12	12µM*	-9	5.2µM*	-68%	-7
CC(C)(CNc1ccc([N+](=O)[O-])cc1Cl)N1CCOCC1	-12%	-6	?	5%	-6
COc1ccc(C)c2sc(NC(=O)C3=COCCO3)nc12	96%	12*	161%	-1%	27*
O=C(CSCc1c(F)cccc1Cl)NCc1ccco1	?	26*	61%	-4%	24
CCCCOc1ccc(C(=O)O)cc1	9%	-4	.	-135%	-17
CN1CCN(c2nc(-c3ccccc3)nc3c2oc2ccccc23)CC1	?	1	5.9µM*	-50%	-16
Cc1cc2ccc3ccccc3c2cc1CN(C)C	-25%	33*	?	-5%	60*
ClC(Cl)(Cl)c1nc2ccccc2n2nncc12	0.33µM*	-3	?	-37%	-6
COc1ccc2nc(SCC(=O)NC3CC3)c(C#N)cc2c1	14%	6	?	25%	20
O=C(CSc1nc2ccccc2s1)c1ccc(O)cc1O	33%	22*	45%	-38%	59*
CCOC(=O)C(C)n1cnc2c(nnn2-c2ccc(OC)cc2)c1=O (configuration not stated)	14%	32*	-4%	6%	86*
COc1ccc(-c2nnc(NC(=O)c3ccco3)s2)cc1	81%	27*	9%	-11%	53
Clc1ccc(COc2ccccc2-c2ccnc3ncnn23)cc1	346%	39*	42%	.	77*
Cc1ccc(OCCN2C(=O)OC(C)(C)C2(C)O)cc1 (configuration not stated)	-30%	14	?	8%	-18
Cc1ccc(Nc2ccccc2)cc1	-10%	19*	?	-4%	13
O=C(O)c1sccc1SCc1ccc(Cl)cc1Cl	-2%	-2	34%	-79%	-8
COc1ccc(/C=C/C(=O)Nc2ccccc2C)cc1S(=O)(=O)N1CCOCC1	?	62*	?	-6%	66*
Cc1ccc(OCc2nc(-c3ccccn3)no2)cc1	.	29*	267%	-75%	43
C=CCOc1ccc(CC2C(=O)N(C)C(=O)N(C)C2=O)cc1	3.7µM*	-2	1%	15%	-5
Cc1cccc(NC(=O)CCc2c(C)nn(-c3ccc(N4CCOCC4)nn3)c2C)c1	42%	23*	?	-14%	40*
SMILES	Pf growth 48h	CHX counter	Pf growth 96h	NS1 inh	Shiga toxin inh
O=C(NNC(=O)C1CCC(C(=O)NNC(=O)c2cccs2)CC1)c1cccs1 (configuration not stated)	6%	2	2%	2%	6
O=C(NC(=S)Nc1ccc(Cl)cn1)c1cccs1	465%	63*	?	-40%	99*
O=C(O)CCC(=O)Nc1sc2c(c1C(=O)Nc1ccccc1)CCCCC2	10%	10	2.3µM*	.	40*
Cc1ccc(C(=O)Nc2nc(=O)n(C(=O)C3CC3)s2)cc1	15%	16*	12%	-15%	20
COc1ccc(NC(=O)COc2cccc3c2CCN(Cc2cccnc2)C3=O)c(OC)c1	5.2µM*	-2	1.3µM*	14%	-29
CCC(=O)c1ccc(OCC(=O)N2CCN(c3ccccn3)CC2)cc1	-8%	-1	?	-8%	-2
O=C(CN1CCN(c2ccccn2)CC1)Nc1ccc2ccccc2c1	-14%	45*	36%	-45%	60*
COc1ccc(OCc2nc(-c3ccc(F)c(F)c3)cs2)cc1	42%	-2	48%	-2%	-3
CCOC(=O)c1cc2c(=O)c3cc(C)ccc3oc2nc1C	245%	40*	332%	1%	52*
COc1ccc([C@H]2CC(=O)C=C(c3c(C)cc(C)cc3C)C2)cc1	?	.	12%	.	.
O=C(Nc1cccc(C(F)(F)F)c1)C1=CC=CN2CCS(=O)(=O)N=C12	18%	.	-15%	.	.
CC(=O)N(Cc1cccnc1)c1cccc(-c2nc3ccccc3s2)c1	?	-2	24%	-1%	63
CCCOc1ccc(/C(O)=C2/C(=O)C(=O)N(CCCn3ccnc3)C2c2cccs2)cc1 (configuration not stated)	17%	16*	16%	3%	13
COc1ccc([N+](=O)[O-])cc1NC(=O)C(C)Sc1nc(C)c(C)c(C)n1 (configuration not stated)	?	-1	?	5%	17
COc1ccc(-c2cc3ccc(OCC(C)=O)cc3oc2=O)cc1	232%	57*	230%	-19%	127*
CCOC(=O)c1[nH]c2ccc(OC)cc2c1NC(=O)CN1CCN(c2ccccn2)CC1	-14%	1	-19%	5%	-4
COc1cc(-c2nc(CN3CCCCC3CCNC(C)=O)c(C)o2)ccc1F (configuration not stated)	-17%	2	19%	2%	12
O=C(CS(=O)(=O)c1ccccc1)Nc1nc2ccccc2s1	40%	25*	-6%	7%	23
Cn1c(C(=O)N2CCCC(Nc3ccc(F)cc3)C2)cc2ccccc21 (configuration not stated)	11%	1	20%	8%	-2
COc1ccc(Cl)cc1S(=O)(=O)N1CCCC(C(=O)N2CCOCC2)C1 (configuration not stated)	3%	-7	?	20%	-10
CCC(C)Sc1nc2c(c(=O)[nH]c(=O)n2C)n1Cc1ccccc1Cl (configuration not stated)	12µM*	-2	?	-18%	-1
CCCCCc1c(C)nc(Nc2nc(C)c3cc(OC)ccc3n2)[nH]c1=O	29%	14	?	?	-7
CC1CC(C)(C)CC2(C1)NC(=O)N(CC(=O)Nc1ccc(N3CCCCC3)cc1)C2=O (configuration not stated)	9%	8	-10%	13%	4
CCCCCOc1ccc(C(=O)NC(C(=O)O)C(C)C)cc1 (configuration not stated)	15%	-1	?	-160%	-2
CC1(C2CC2)NC(=O)N(CC(=O)Nc2ccccc2C#N)C1=O (configuration not stated)	-7%	.	15%	.	.
COc1ccc(C(=O)c2ccc(Br)cc2)cc1	12µM*	-4	?	6%	-22
Cc1cc(C)c2c(n1)SCC(=O)N2CC(=O)Nc1ccc(Br)c(C)c1	-8%	-2	0%	-2%	-4

Screens from PubChem BioAssay.
